sEH inh = soluble epoxide hydrolase inhibitors, primary screen, biochemical, human sEH | recombinant human sEH enzymatic activity assay | AID 707, 2007 | inhibition, % at 2 µM | 91,000 compounds, 0.34% hits; in the data active means inhibition above about 80%
CYP2C19 activ = human CYP2C19 activators, primary screen, biochemical, luminescence | recombinant CYP2C19, luciferin-H EGE luminescence; active compounds read high; 0 = fully inhibited enzyme, 1 = untreated enzyme | AID 1025, 2008 | Cytochrome P450 2C19 (Homo sapiens), P33261 | 96,000 tested, under 10 active | activation factor at 5 µM;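 active means activation factor of at least 2 at 5 µM in the primary screen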;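 further: 0 = wells with 2.5 mM tranylcypromine and 1 = vehicle-only wells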
CYP2C19 inhib = blockers of cytochrome P450 2C19 activity – biochemical, luminescence, ADME assay, primary screen. inhibition, % at 5 µM. 96,000 compounds, 21% hits. P33261. AID 778, 2007. CYP2C19 Supersomes, luciferin-H EGE luminescence, 30 min;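 active means CYP2C19 inhibition above a set limit at 5 µM in the primary screen, cut at about 50% in these data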;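 further: plate controls were negative control wells for no effect and 2.5 mM tranylcypromine positive control for full effect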
CYP2C9 activ = human CYP2C9 activators, primary screen, biochemical, luminescence. recombinant CYP2C9, luciferin-H conversion; active compounds read high; factor 1 = untreated enzyme, 0 = blocked. activation factor at 5 µM. 96,000 compounds, 1.4% hits. AID 1024, 2008;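 active means activation factor of 2 or more for CYP2C9 at a 5 µM dose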;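 further: 0 = sulfaphenazole-blocked wells and 1 = vehicle-only wells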
Target sequence (P11712 whole entry, looked up): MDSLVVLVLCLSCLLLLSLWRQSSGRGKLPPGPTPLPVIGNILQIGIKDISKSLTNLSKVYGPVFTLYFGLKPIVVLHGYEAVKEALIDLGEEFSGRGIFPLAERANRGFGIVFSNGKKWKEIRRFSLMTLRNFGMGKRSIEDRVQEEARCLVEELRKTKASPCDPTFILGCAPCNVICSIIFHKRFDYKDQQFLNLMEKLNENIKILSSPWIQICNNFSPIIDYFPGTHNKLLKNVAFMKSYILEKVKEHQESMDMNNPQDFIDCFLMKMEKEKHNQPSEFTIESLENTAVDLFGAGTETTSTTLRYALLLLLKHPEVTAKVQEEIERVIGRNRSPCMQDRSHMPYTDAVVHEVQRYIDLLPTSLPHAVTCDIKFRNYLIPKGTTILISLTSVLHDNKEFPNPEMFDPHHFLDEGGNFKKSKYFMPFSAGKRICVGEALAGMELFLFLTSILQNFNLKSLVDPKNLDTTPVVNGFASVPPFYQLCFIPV
CYP2C9 inhib = blockers of cytochrome P450 2C9 activity – biochemical, luminescence, ADME assay, primary screen. P11712. CYP2C9 Supersomes, luciferin-H conversion. 96,000 compounds, 20% hits. inhibition, % at 5 µM;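 active means blocking of liver enzyme CYP2C9 beyond about 50% at 5 µM, limit read from the data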
sEH act = soluble epoxide hydrolase activators, primary screen, biochemical, human sEH. activation, % at 2 µM. AID 717, 2007. 91,000 compounds, 0.04% hits. Bifunctional epoxide hydrolase 2 (Homo sapiens), P34913. purified human sEH enzymatic activity, activator screen; in the data active means activation above about 37%
Starred values were filed as active, the others as inactive; x = no result shown. The list is not random: actives were taken first. Their share in the collection is about 27%.

SMILES	sEH inh	CYP2C19 activ	CYP2C19 inhib	CYP2C9 activ	CYP2C9 inhib	sEH act
CCOC(=O)C1CCN(Cc2cn[nH]c2-c2ccccc2)CC1	3	0.7	29	1	0	-1
O=C(Nc1cccc(F)c1)NC1(C(=O)N2CCN3CCCC3C2)CCCCC1 (stereo not given)	-13	x	x	x	x	18
COc1cccc(CNC(=O)C2CCCN(S(C)(=O)=O)C2)c1 (stereo not given)	x	0.9	8	0.3	75*	x
CC(=O)NS(=O)(=O)c1ccc(NC(=O)C(Sc2ccccc2)c2ccccc2)cc1 (stereo not given)	-17	0.9	12	0.7	35	16
O=C(Nc1cccc(S(=O)(=O)c2cccc(NC(=O)C3CC3)c2)c1)C1CC1	10	0	99*	0.4	60*	-9
COc1ccc2c(c1)c1ncn(CCN3CCCC3)c(=O)c1n2C	-8	1.1	-14	0.9	11	6
CCc1cc2c(=O)c(-c3cnn(-c4ccccc4)c3)c(C)oc2c(CN2CCCCC2)c1O	1	0.5	46	0.7	28	-1
Cc1cccc(-c2nnc(SCCOc3ccc4c(C)cc(=O)oc4c3)o2)c1	2	0.6	41	0.5	47	1
O=C(CSc1nnnn1-c1ccc2c(c1)OCCO2)OC1CCCCC1	5	0.3	66*	0.5	45	-2
O=C(CN1CCCC1)N1c2ccccc2Sc2ccc(C(F)(F)F)cc21	8	x	x	x	x	-3
O=S(=O)(c1ccc(Cl)s1)N1CCc2ccccc2C1	x	0.3	67*	0.9	11	x
Cc1c(Cl)c(-c2n[nH]c(=S)n2-c2ccc(F)cc2)nn1C	2	1	-3	1.1	-9	1
Cc1ccc(S(=O)(=O)N2CN(Cc3ccco3)c3nc4ccccc4nc32)cc1	-12	0.2	76*	0.1	90*	9
CCNC(=O)CN(C1CCCCC1)S(=O)(=O)c1ccc(F)cc1	x	0.5	47	0.6	38	x
CC1CN(C(=O)CSc2nnc(-c3ccc(Cl)cc3)n2C)CC(C)O1 (stereo not given)	-1	1.1	-8	1	-2	3
O=C(NCCc1c[nH]c2ccccc12)c1cc2sccc2n1Cc1ccccc1	-6	0.4	65*	0.2	82*	8
O=C(NC1CCCCCC1)C1CC(=O)N(Cc2ccccc2)C1 (stereo not given)	25	0.6	38	1.5	-48	-24
Cc1cccc(OCCCn2ccnc2)c1	22	0	100*	0.3	68*	-20
Cn1c(COc2ccccc2)nnc1SCc1nc2ccccc2[nH]1	13	0.6	35	0.9	6	-15
Cc1ccc(C)c(N2CCN(C(c3ccncc3)c3nnnn3Cc3ccccc3)CC2)c1 (stereo not given)	-8	0	97*	0.1	93*	8
CSc1ccc(CNc2ccc(C)cc2)cc1	8	0.1	87*	0.9	13	-6
COc1ccc(CNC(=O)C2CCCN2C(=O)NC2CCCCC2)cc1 (stereo not given)	6	0.9	13	0.9	5	-7
CC(Cc1cccs1)NC(=O)Nc1ccccc1 (stereo not given)	58	0.1	89*	0.4	57*	-58
Cc1cc2ccccc2n1CCNC(=O)C1CCCCC1	0	0.3	68*	0.6	38	-2
CCOC(=O)N1CCN(CC(O)COC2CC(C)CCC2C(C)C)CC1 (stereo not given)	6	0.4	57*	0.5	48	-4
SMILES	sEH inh	CYP2C19 activ	CYP2C19 inhib	CYP2C9 activ	CYP2C9 inhib	sEH act
O=C(CN(c1ccc(Cl)c(Cl)c1)S(=O)(=O)c1ccccc1)N1CCc2ccccc2C1	0	0.1	89*	0.5	50*	-2
CSc1nc(-c2ccccc2)[nH]c(=S)c1C(C)=O	-5	0.8	20	0.5	55*	2
Cc1ccccc1CSc1nc2n(n1)C(c1cccs1)C1=C(CCCC1=O)N2 (stereo not given)	-9	0.8	17	0.4	58*	11
CCOC(=O)C1CCN(C(=O)c2cc3c(-c4ccc(OC)c(OC)c4)nn(C)c3s2)CC1	-14	0.1	92*	0.1	95*	15
Cc1ncoc1C(=O)Nc1ccccc1-c1ccccc1	-13	0.8	16	0.7	30	9
CCOC(=O)CCCn1nc(C)n2c(cc3sccc32)c1=O	6	x	x	x	x	-3
O=C(CN1C(=O)CCS(=O)(=O)c2ccccc21)Nc1ccc2c(c1)OCCO2	-8	x	x	x	x	11
Cc1cc(C(=O)C(=O)N(C)C)c(C)n1-c1ccc([N+](=O)[O-])cc1	-10	0.3	72*	1	3	12
O=C(C1CCN(S(=O)(=O)c2cccc3cccnc23)CC1)N1CCN(c2ccccn2)CC1	x	0.9	7	0.5	48	x
Cc1ccc(-n2nc(C)c3c2OC(N)=C(C#N)C3c2ccc(C)o2)cc1 (stereo not given)	5	x	x	x	x	-2
CCc1nnc(NC(=O)c2ccc3c(c2)C(=O)N(CC)C3=O)s1	-5	x	x	x	x	2
Cc1cccc(N2C(=O)CC(Sc3nc(-c4ccccc4)c4cc(Cl)ccc4n3)C2=O)c1 (stereo not given)	-8	0.7	25	0.4	58*	8
N#Cc1nc(Cc2cccc3ccccc23)oc1NCCN1CCOCC1	-21	1.1	-11	1.1	-8	17
CN(CC(=O)Nc1ccc(Cl)cc1)CC(=O)Nc1cc(Cl)ccc1C#N	x	0.4	63*	1.2	-24	x
O=c1cc(CSc2ccc(S(=O)(=O)N3CCCCC3)cn2)nc2sccn12	-3	0.3	66*	0.2	80*	0
COC(=O)c1cc(Br)c(=O)n(-c2ccccc2OC)c1	8	0.9	14	1.2	-22	-6
O=C(CSc1nnc(-c2ccccc2Cl)o1)Nc1ccc2c(c1)OCCO2	0	x	x	x	x	2
CC1CN(C(=O)c2scc3c2OCCO3)CC(C)O1 (stereo not given)	1	0.9	15	1	1	-1
CSc1nc2ccccc2n1Cc1c(Cl)cccc1Cl	-2	0.5	52*	0.4	56*	3
CCCN1CCN(C(=O)Cn2cccc2C(=O)c2ccccc2)CC1	12	x	x	x	x	-9
CS(=O)(=O)N(CC(=O)N1CCCC1)c1cccc(Cl)c1Cl	-7	0.9	15	1	2	6
COc1cc(NC(=O)CN(c2ccc(C)cc2)S(=O)(=O)c2c(C)n[nH]c2C)cc(OC)c1	-10	0.2	82*	0.2	84*	13
COc1cc(OC)cc(C(C(=O)NC2CCCCC2)N(C(=O)c2ccno2)c2ccccc2)c1 (stereo not given)	-14	x	x	x	x	18
Cn1nnnc1SCC(=O)N1CCN(c2ccccc2)CC1	x	0.6	41	1.2	-23	x
